# Test results reported in PubChem BioAssay (EPA / NIEHS).
# The source made the active and inactive calls. How the source made its calls: active means hit-call score of the fitted dose curve at least 0.9, where 1 is the maximum; inactive means score below 0.9.
# Read-out: Cyclin D1 (CCND1), CCND1 (gene 595)
# Test: LTEA_HepaRG_CCND1: Life Technologies and Expression Analysis (LTEA) Assay for Cyclin D1 (CCND1) using HepaRG (AID 2283451);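 on AC50: TaqMan qRT-PCR transcript level normalised to ACTB GAPDH and POLR2A housekeeping genes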
# Conditions: mRNA level, 48 h; actives raise or lower the signal
# Experimental: LTEA_HepaRG is a cell based, multiplexed-readout assay that uses HepaRG, a human liver cell line, with measurements taken at 48 hours after chemical dosing on a 96-well plate.LTEA_HepaRG_CCND1 is one of 102 assay component(s) measured in the LTEA HepaRG cell culture assay. It is a marker of Cell proliferation, survival, death.Data from the assay component LTEA_HepaRG_CCND1 was analyzed into 1 endpoint. This assay endpoint, LTEA_HepaRG_CCND1, was analyzed with bidirectional fitting relative to DMSO as the negative control and baseline of activity. Using a type of inducible reporter, measures of mRNA induction for gain or loss-of-signal activity can be used to understand regulation of transcription factor activity. To generalize the intended target to other relatable targets, this assay endpoint is annotated to the cell cycle intended target family, where the subfamily is Cell proliferation, survival, death.
# A total of 1060 chemcials from the ToxCast library were tested in eight-point concentration-response experiments. Cell culture and cytotoxicity assays were conducted at Thermo Fisher Scientific's Custom Services facility (Madison, WI). A single lot of human HepaRG cells (Thermo Fisher Scientific, Frederick, MD) was used for the cell culture experiments. 96-well format collagen type I coated plates of human HepaRG cells were prepared using established methods. Briefly, cryopreserved HepaRG cells were thawed, plated at a density of approximately 100,000 cells/well in HepaRG Thaw, Plate, and General Purpose media (HPRG770, Thermo Fisher Scientific), and incubated for 48 hours. 0.5% DMSO was selected as vehicle control to balance the requisite need of DMSO in HepaRG cultures to maintain differentiation (for example, baseline metabolism, proportions of hepatocytes vs. cholangiocytes), while enabling further hepatic receptor pathway activation (for example, PXR and CAR) in response to chemical exposure. 48 hours after plating, the culture medium was replaced with HepaRG Serum-Free Incudtion Media. Cells were exposed to each test chemical in duplicate and maintained in CO2 incubators for another 48 hours. Chemical plates were thawed to room temperature and 200x concentrations of treatment groups were prepared. 8-point conentration-reponse curves were made with the highest exposure at 100 uM, followed by half-log dilutions, all in 0.5% DMSO. Each test plate contained variouse controls, induction positive controls (1mM phenobarbital), cytotoxicity positive controls ([…] aflatoxin B1), vehicle controls (0.5% DMSO), and total lysis controls (0.5% DMSO). Cell morphology images were taken using an Essen IncuCyte FLR automated microscope, with six 96-well plates imaged in about 24 minutes. Images were captured and exported and JPEG files. Spent culture media was transfered to black-well plates for the LDH assay, and remaining media was sorted at -80 C for later use. Cells were treated with RLT buffer and frozen until shipped for gene expression analysis. Total RNA was isolated from the cell suspension in 75 uL of Buffer RLT (Qiagen, Germantown, MD 20874) by Quintiles/Expression Analysis (Durham, NC) using a custom isolation procedure. Total RNA from each plate well was transferred to a preamplification plate. Fluidigm's 96.96 Dynamic ArrayTM (Fluidigm, Amsterdam, the Netherlands) technology was used for gene expression analyses by quantitative reverse transcription polymerase chain reaction (qRT-PCR, performed by Quintiles/Expression Analysis, Durham, NC)89. Standard TaqManTM Assays (Applied Biosystems/ThermoFisher Scientific, Foster City, CA) were used to assess the expression of 93 genes selected based on their selectivity and sensitivity to important hepatic receptors known to be modulated by environmental chemicals; importance in human hepatocyte functionality; and hepatotoxicity. […]
SMILES,outcome,AC50
CCOP(=S)(Oc1ccc([N+](=O)[O-])cc1)c1ccccc1 (stereo not given),inactive,–
CC(Cl)(Cl)C(=O)O,inactive,–
ClC1=C(Cl)C2(Cl)C3C(Cl)C(Cl)CC3C1(Cl)C2(Cl)Cl (stereo not given),inactive,–
COCCOCCO,inactive,–
O=P1(N(CCCl)CCCl)NCCCO1 (stereo not given),inactive,–
O=C(O)C1C(C(=O)O)C2(Cl)C(Cl)=C(Cl)C1(Cl)C2(Cl)Cl (stereo not given),inactive,–
[N-]=[N+]=[N-],inactive,–
ClC(Cl)(Cl)c1ccccc1,inactive,–
O=[N+]([O-])c1ccc(Cl)c(Cl)c1,inactive,–
c1nc[nH]n1,inactive,–
Nc1cc2c3c(c1)C(c1ccccc1)=N[C@@H](NC(=O)c1cccnc1)C(=O)N3CC2,inactive,–
Cc1cccc(N)c1,inactive,–
CCOS(=O)(=O)OCC,inactive,–
CCOP(=S)(OCC)SCSCC,inactive,–
CCCCN(CCCC)N=O,inactive,–
CCC(C)(C)c1ccc(O)cc1,inactive,–
Cc1ccc([N+](=O)[O-])cc1C,inactive,–
CCCCN(CCCC)SN(C)C(=O)Oc1cccc2c1OC(C)(C)C2,inactive,–
CC(Cc1ccc(OCC(=O)O)cc1)NCC(O)c1csc(C(F)(F)F)n1 (stereo not given),inactive,–
CCC1(c2ccccc2)C(=O)N=C(O)NC1=O (stereo not given),inactive,–

SMILES,outcome,AC50
O=P(Oc1ccccc1)(Oc1ccccc1)Oc1ccccc1,inactive,–
CC(C)(C)OOC(C)(C)C,inactive,–
c1ccc(OP(Oc2ccccc2)Oc2ccccc2)cc1,inactive,–
Nc1ccc(Cl)cc1,inactive,–
CN(C)C(=O)Cl,inactive,–
CCN(CC)c1ccccc1,inactive,–
CCOC(=O)c1ccccc1C(=O)OCC,inactive,–
CCCCc1ccccc1,inactive,–
CSC(C)(C)C=NO,inactive,–
Cc1ccc(O)cc1C,inactive,–
CCCN(CCC)c1c([N+](=O)[O-])cc(C(C)C)cc1[N+](=O)[O-],inactive,–
OCC1CO1 (stereo not given),inactive,–
c1ccc2c(c1)Nc1ccccc1S2,–,67.9 µM (active)
ClC(Cl)c1ccccc1,inactive,–
CC(C)(C)c1ccc(O)cc1,inactive,–
CCNc1nc(Cl)nc(NC(C)(C)C)n1,inactive,–
Nc1ccc2ccccc2c1,inactive,–
CCCCCCCc1ccc(O)cc1,inactive,–
Cc1ccc(N)cc1N,inactive,–
CCOc1ccc(C(C)(C)COCc2cccc(Oc3ccccc3)c2)cc1,inactive,–
